# Experimental data taken from PubChem BioAssay (EPA / NIEHS).
# Records with an inconclusive call do not appear. Calls of active or inactive are those of the source. How the source made its calls: active means hit-call score of the fitted dose curve at least 0.9, where 1 is the maximum; inconclusive means response in the unintended direction; inactive means score below 0.9.
# Target: human Neurokinin, NK2 Receptor, TACR2 (gene 6865) (UniProt P21452)
# Assay: NVS_GPCR_hNK2: NovaScreen (NVS) G Protein-Coupled Receptor Assay for human Neurokinin, NK2 Receptor (AID 2283278)
# Procedure, shortened: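 Radioligand binding on membranes from CHO cells expressing receptor, filter-based scintillation read 4 h after dosing. Initial duplicate screen at 25 uM, actives in concentration series; loss of signal versus DMSO.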
# 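Further: actives reduce bound radioligand signal relative to DMSO baseline.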
# human Neurokinin, NK2 Receptor, TACR2 (gene 6865), sequence (P21452 whole entry, looked up): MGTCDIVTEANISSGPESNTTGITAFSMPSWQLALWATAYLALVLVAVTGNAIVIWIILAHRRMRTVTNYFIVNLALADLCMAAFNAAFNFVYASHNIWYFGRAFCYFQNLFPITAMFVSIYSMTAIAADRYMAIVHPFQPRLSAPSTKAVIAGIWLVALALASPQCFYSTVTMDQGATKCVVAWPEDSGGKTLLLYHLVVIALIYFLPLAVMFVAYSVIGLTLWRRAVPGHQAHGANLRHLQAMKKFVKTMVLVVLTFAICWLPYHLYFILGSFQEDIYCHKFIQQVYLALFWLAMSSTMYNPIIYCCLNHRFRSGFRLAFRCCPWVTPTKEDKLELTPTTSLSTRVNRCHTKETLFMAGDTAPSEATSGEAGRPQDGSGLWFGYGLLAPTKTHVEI
Structure (SMILES),outcome,AC50
O=C=NC1CCC(CC2CCC(N=C=O)CC2)CC1 (centres undefined),inactive,–
O=C1OC2(c3cc(Br)c(O)c(Br)c3Oc3c2cc(Br)c(O)c3Br)c2c(Cl)c(Cl)c(Cl)c(Cl)c21,–,1.27 µM (active)
S=C(S)NCCNC(=S)S,–,3.54 µM (active)

# Target: human Thromboxane A2 Receptor (TXA2), TBXA2R (gene 6915) (UniProt P21731)
# Assay: NVS_GPCR_hTXA2: NovaScreen (NVS) G Protein-Coupled Receptor Assay for human Thromboxane A2 Receptor (TXA2) (AID 2283282)
# Procedure, shortened: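 Human platelet-derived receptor preparation incubated with test chemical and radiolabelled ligand for 1 hour, cell-free. Bound label was separated by filtration and counted; displacement relative to DMSO controls gave activity, screened at 25 uM, then titrated.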
# human Thromboxane A2 Receptor (TXA2), TBXA2R (gene 6915), sequence (P21731 whole entry, looked up): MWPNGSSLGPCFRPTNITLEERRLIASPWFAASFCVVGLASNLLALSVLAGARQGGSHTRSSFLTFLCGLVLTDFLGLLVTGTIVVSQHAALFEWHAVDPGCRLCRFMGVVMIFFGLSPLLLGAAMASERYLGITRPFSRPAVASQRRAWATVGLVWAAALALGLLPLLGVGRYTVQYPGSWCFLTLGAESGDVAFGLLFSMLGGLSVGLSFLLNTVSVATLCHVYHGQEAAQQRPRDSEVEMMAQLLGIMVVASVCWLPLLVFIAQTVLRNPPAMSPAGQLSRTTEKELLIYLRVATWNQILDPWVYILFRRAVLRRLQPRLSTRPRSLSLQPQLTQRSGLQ
Structure (SMILES),outcome,AC50
CCCCCCCCC=O,inactive,–
CCCCOCCOCCOCCOCCO,inactive,–
O=C1CCc2ccccc2O1,inactive,–
CCCCCCCCCC=O,inactive,–
BrC1CCC(Br)C(Br)CCC(Br)C(Br)CCC1Br (centres undefined),–,11.1 µM (active)
CN(CCOc1ccc(CC2SC(=O)NC2=O)cc1)c1ccccn1 (centres undefined),–,1.45 µM (active)
